This note sets out measurements from a collection of fitness landscapes (doi:10.1038/s41467-024-54723-y).

Over roughly 18,000 sequences, “TetR repression strength (sort-seq, GFP reporter)” has its median near 0.23; the highest 2% begin near 0.68. The full list was thinned out, with the highest values kept by preference.

Chain of TetR (class B, Tn10) (P04483 whole entry): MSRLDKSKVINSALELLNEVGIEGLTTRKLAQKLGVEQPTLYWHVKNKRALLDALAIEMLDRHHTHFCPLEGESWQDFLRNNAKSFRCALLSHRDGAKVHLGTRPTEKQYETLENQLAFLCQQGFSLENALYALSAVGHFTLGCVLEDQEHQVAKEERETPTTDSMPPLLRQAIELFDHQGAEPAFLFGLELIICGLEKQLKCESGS

The assay has as its target TetR (class B, Tn10) (UniProt P04483). Kind of assay: TetR repression strength (sort-seq, GFP reporter) (relative to tetO2 = 1); higher = stronger repression. The settings on record: E. coli. Put shortly:
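Escherichia coli SIG10-MAX cells carried a low-copy plasmid library in which eight operator positions were randomized between a constitutive promoter and sfGFP, and TetR was expressed constitutively. After 5 h of growth at 37 °C in LB with 50 µg/mL chloramphenicol, 10^6 cells were FACS-sorted into 13 fluorescence bins, and each bin was Illumina-sequenced. Repression strength was the top bin index plus one minus the read-weighted mean bin, divided by the value for the unaltered operator. Across three independent transformations, only library members with ≥30 reads in every replicate and a CV ≤0.5 were averaged.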
TCCCAAGCAGTGAAAGAGA registered a TetR repression strength of 0.367.

TCCCGCGCAGTGACCGAGA gave a TetR repression strength of 0.219.

TCCCGAATAGTCGACGAGA came in with a TetR repression strength of 0.165.

TCCCTCATAGTATTGGAGA came in with a TetR repression strength of 0.22.

Take TCCCGCTCAGTGTCAGAGA: the TetR repression strength stood at 0.244.

For the sequence TCCCTATTAGTAATTGAGA, the TetR repression strength amounted to 0.416.

Sequence TCCCTATCAGTGGTCGAGA came in with a TetR repression strength of 0.532.

For TCCCTTCCAGTATCAGAGA, the TetR repression strength was 0.0836.

In turn, TCCCGAGTAGTGTGTGAGA displayed a TetR repression strength of 0.28.

TCCCTTGAAGTCATTGAGA: the TetR repression strength was determined as 1.05.

For TCCCACTGAGTGATAGAGA, the TetR repression strength was 0.551.

Take TCCCGGTGAGTGAACGAGA: the TetR repression strength amounted to 0.819.

TCCCGGATAGTGGGTGAGA gave a TetR repression strength of 0.0875.

TCCCTTACAGTGCGTGAGA came in with a TetR repression strength of 0.183.

The sequence TCCCGGAGAGTTTCTGAGA registered a TetR repression strength of 0.191.

On to TCCCTTGCAGTTACCGAGA, for which the TetR repression strength amounted to 0.874.

On to TCCCTGTCAGTGACAGAGA, for which the TetR repression strength was found to be 0.636.

Sequence TCCCTTATAGTAGGCGAGA displayed a TetR repression strength of 0.0601.

As for TCCCCCGTAGTGGGAGAGA, the TetR repression strength came to 0.312.

TCCCACCCAGTAGTGGAGA returned a TetR repression strength of 0.211.

In the case of TCCCGTTAAGTTTCTGAGA, the TetR repression strength came to 0.302.

As to TCCCTCTGAGTGGGTGAGA, the TetR repression strength turned out to be 0.195.

Sequence TCCCCTCTAGTGTTTGAGA gave a TetR repression strength of 0.945.

In the case of TCCCTATGAGTAGTGGAGA, the TetR repression strength stood at 0.707.

TCCCCTATAGTGATAGAGA displayed a TetR repression strength of 0.982.

Regarding TCCCCTCCAGTGGGGGAGA, the TetR repression strength is 0.225.

Sequence TCCCGGTAAGTGAGAGAGA registered a TetR repression strength of 0.502.

Regarding TCCCTCGTAGTGGATGAGA, the TetR repression strength worked out at 0.206.

Regarding TCCCGAGCAGTTATAGAGA, the TetR repression strength came out at 0.686.

For the sequence TCCCGGACAGTATATGAGA, the TetR repression strength stood at 0.304.

Sequence TCCCGTGGAGTGTTCGAGA returned a TetR repression strength of 0.914.

In turn, TCCCGTCGAGTGAACGAGA registered a TetR repression strength of 0.242.

In turn, TCCCTAGTAGTGATCGAGA came in with a TetR repression strength of 0.37.

With TCCCTATGAGTGACCGAGA, the TetR repression strength worked out at 0.604.

Regarding TCCCGGACAGTGTGTGAGA, the TetR repression strength stood at 0.2.

The sequence TCCCACCGAGTGTTGGAGA returned a TetR repression strength of 0.286.

Sequence TCCCAAGGAGTGATAGAGA returned a TetR repression strength of 0.977.

Turning to TCCCGACAAGTTATCGAGA, the TetR repression strength is 0.226.

TCCCCGTCAGTGATAGAGA gave a TetR repression strength of 0.35.

Sequence TCCCTCGGAGTGCTTGAGA came in with a TetR repression strength of 0.224.

TCCCTTTCAGTTATTGAGA showed a TetR repression strength of 0.55.

Consider TCCCTATCAGTGTTTGAGA, for which the TetR repression strength is 0.767.

Take TCCCAAGAAGTTGCGGAGA: the TetR repression strength stood at 0.21.

The sequence TCCCAGCAAGTATGGGAGA gave a TetR repression strength of 0.71.

In turn, TCCCCACTAGTAAAAGAGA gave a TetR repression strength of 0.303.

TCCCGGAAAGTCACAGAGA registered a TetR repression strength of 0.108.

For TCCCGTCGAGTCGTTGAGA, the TetR repression strength was 0.134.

TCCCTAGTAGTGTGGGAGA displayed a TetR repression strength of 0.216.

TCCCCATGAGTCGTCGAGA returned a TetR repression strength of 0.214.

On to TCCCACTTAGTAAGTGAGA, for which the TetR repression strength stood at 0.141.

In turn, TCCCCGAGAGTTGGGGAGA had a TetR repression strength of 0.104.

TCCCTAGTAGTACGAGAGA: the TetR repression strength worked out at 1.22.

The sequence TCCCGATGAGTTAGAGAGA registered a TetR repression strength of 0.749.

Take TCCCACTCAGTTAGGGAGA: the TetR repression strength came to 0.268.

In turn, TCCCTATCAGTAAGTGAGA had a TetR repression strength of 0.545.

TCCCGGAGAGTTGAGGAGA: the TetR repression strength was found to be 0.193.

TCCCAATCAGTGATAGAGA: the TetR repression strength is 0.785.

Sequence TCCCTGTTAGTGCTCGAGA registered a TetR repression strength of 1.15.

For TCCCGACTAGTTCGCGAGA, the TetR repression strength stood at 0.367.

With TCCCTCTGAGTGCTCGAGA, the TetR repression strength was 0.315.

TCCCGAGCAGTGTGAGAGA gave a TetR repression strength of 0.175.

TCCCTTCTAGTCTAAGAGA came in with a TetR repression strength of 0.306.

As for TCCCTCCGAGTGCAGGAGA, the TetR repression strength was 0.492.

As for TCCCAATGAGTTCGTGAGA, the TetR repression strength turned out to be 0.

In turn, TCCCCGCGAGTTGAAGAGA gave a TetR repression strength of 0.335.

In turn, TCCCAGATAGTCGAAGAGA registered a TetR repression strength of 0.115.

TCCCCGCAAGTACACGAGA: the TetR repression strength turned out to be 0.292.

On to TCCCCATAAGTCCTTGAGA, for which the TetR repression strength is 0.415.

Take TCCCGGGCAGTGCCTGAGA: the TetR repression strength was found to be 0.283.

For the sequence TCCCGCGGAGTCCTCGAGA, the TetR repression strength came to 0.294.

Sequence TCCCGGAAAGTAGCAGAGA came in with a TetR repression strength of 0.0718.

TCCCATCTAGTCAGGGAGA: the TetR repression strength is 0.305.

As to TCCCTATCAGTGAACGAGA, the TetR repression strength amounted to 0.862.

TCCCTGTAAGTCAGCGAGA yielded a TetR repression strength of 0.494.

TCCCTTTAAGTAATAGAGA gave a TetR repression strength of 0.44.

In turn, TCCCAAGTAGTGGGGGAGA came in with a TetR repression strength of 0.133.

Sequence TCCCGAGCAGTGATAGAGA showed a TetR repression strength of 0.75.

TCCCCACCAGTATCAGAGA: the TetR repression strength is 0.697.

With TCCCGTAAAGTGTTAGAGA, the TetR repression strength is 0.696.

The sequence TCCCGCGAAGTGTTTGAGA displayed a TetR repression strength of 0.197.

The sequence TCCCTGTCAGTCACCGAGA showed a TetR repression strength of 0.664.

TCCCTGTTAGTTGTCGAGA: the TetR repression strength came to 0.341.

In turn, TCCCTATCAGTGACGGAGA gave a TetR repression strength of 0.472.

TCCCGGCAAGTTTTTGAGA gave a TetR repression strength of 0.238.

The sequence TCCCTGTCAGTGTGAGAGA yielded a TetR repression strength of 0.0482.

On to TCCCGGGCAGTGGGGGAGA, for which the TetR repression strength came out at 0.347.

For TCCCTTCAAGTGTAAGAGA, the TetR repression strength was 0.158.

The sequence TCCCTTGCAGTGATAGAGA registered a TetR repression strength of 0.657.

Turning to TCCCTATCAGTCCCGGAGA, the TetR repression strength came to 0.4.

TCCCTAAGAGTCCTCGAGA returned a TetR repression strength of 0.353.

TCCCATGCAGTGCACGAGA came in with a TetR repression strength of 0.17.

In the case of TCCCAGGTAGTAATAGAGA, the TetR repression strength was 0.443.

The sequence TCCCTTCTAGTCCGTGAGA registered a TetR repression strength of 0.468.

For the sequence TCCCGCGGAGTGGTGGAGA, the TetR repression strength turned out to be 0.155.

TCCCTCACAGTCAGTGAGA yielded a TetR repression strength of 0.302.

In turn, TCCCTATCAGTGCTGGAGA came in with a TetR repression strength of 0.86.

Turning to TCCCCGTCAGTGCGGGAGA, the TetR repression strength turned out to be 0.0283.

Turning to TCCCTATAAGTTATTGAGA, the TetR repression strength is 0.433.

Turning to TCCCAACCAGTTTTAGAGA, the TetR repression strength is 0.399.

TCCCACGAAGTAGGGGAGA came in with a TetR repression strength of 0.104.

For the sequence TCCCGATCAGTGAGCGAGA, the TetR repression strength was determined as 0.544.

In the case of TCCCTCGAAGTGGGGGAGA, the TetR repression strength is 0.0994.
